Drawing on PubChem BioAssay AID2796 (The Scripps Research Institute Molecular Screening Center, 2010), this text covers activation for 93 molecules.

The campaign covered roughly 320,000 compounds. About 8,000 (2.5%) were called active. This is one part of a sample in which actives are shown more often than they occur. Rule as the data show it: active = activation above about 47%; inactive = the rest.

This assay deals with Aryl hydrocarbon receptor (Homo sapiens) (UniProt P35869). In words: AHR activators, primary screen, cell-based, luminescence, luciferase reporter, human (AID 2796).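 Also: 0% = vehicle wells and 100% = reference agonist.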 The conditions noted are these: AHR-responsive luciferase reporter cells, at 5 µM, active compounds read high. In general terms: In a reporter assay the amount or activity of a reporter protein is the signal.
Chain of Aryl hydrocarbon receptor (Homo sapiens) (P35869 whole entry, looked up): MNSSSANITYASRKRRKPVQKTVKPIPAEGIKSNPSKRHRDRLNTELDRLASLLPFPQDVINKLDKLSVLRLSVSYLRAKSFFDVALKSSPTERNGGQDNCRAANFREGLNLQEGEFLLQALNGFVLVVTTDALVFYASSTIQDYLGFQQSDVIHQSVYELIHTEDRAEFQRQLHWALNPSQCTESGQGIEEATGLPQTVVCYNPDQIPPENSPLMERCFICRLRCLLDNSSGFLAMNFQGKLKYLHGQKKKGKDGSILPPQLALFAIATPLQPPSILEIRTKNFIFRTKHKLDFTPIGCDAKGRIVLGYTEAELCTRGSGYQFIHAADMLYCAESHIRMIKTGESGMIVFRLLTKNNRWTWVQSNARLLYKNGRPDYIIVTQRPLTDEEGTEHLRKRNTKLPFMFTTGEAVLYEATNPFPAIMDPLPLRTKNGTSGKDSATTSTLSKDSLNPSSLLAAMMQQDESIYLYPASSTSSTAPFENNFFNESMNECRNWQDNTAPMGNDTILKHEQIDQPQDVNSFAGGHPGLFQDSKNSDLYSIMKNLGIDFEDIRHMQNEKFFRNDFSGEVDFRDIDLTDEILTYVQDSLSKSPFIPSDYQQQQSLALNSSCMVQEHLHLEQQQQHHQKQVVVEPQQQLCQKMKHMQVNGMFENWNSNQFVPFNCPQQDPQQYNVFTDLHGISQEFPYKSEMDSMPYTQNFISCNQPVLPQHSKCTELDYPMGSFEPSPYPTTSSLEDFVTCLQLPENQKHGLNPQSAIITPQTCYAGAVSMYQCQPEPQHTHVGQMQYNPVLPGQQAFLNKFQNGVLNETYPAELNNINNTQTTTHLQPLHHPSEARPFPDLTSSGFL
Consider `CN1C(=O)/C(=C\c2ccc(-c3ccccc3)o2)SC1=S`, for which the activation is 6.56% (inactive).

As to `Cc1nc2c(ncn2-c2ccccc2)c(=O)n1NC(=O)CN1CCCC1`, the activation was 0.17% (inactive).

On to `CCc1ccc(NC(=O)c2ccc(Cn3cc([N+](=O)[O-])cn3)cc2)cc1`, for which the activation was 3.58% (inactive).

For the molecule `COc1cc2ccccc2cc1C(=O)Nc1ccncc1`, the activation is 5.1% (inactive).

As to `CCOC(=O)C1CCN(CC(=O)Nc2ccc(OC)c(S(=O)(=O)N3CCCCC3)c2)CC1`, the activation is -1.58% (inactive).

Regarding `Cc1cccc(C(=O)OCC(=O)NC(C)C2CC3CCC2C3)c1O` (stereo not drawn), the activation is -0.37% (inactive).

With `COc1cccc(-c2cc(C(=O)N/N=C/c3ccc(OC)c(COC(C)=O)c3)c3ccccc3n2)c1`, the activation was 54.1% (active).

With `C[C@H](NC(=O)C1CCN(S(=O)(=O)c2ccccc2)CC1)C(=O)NCc1ccccc1`, the activation was 1.44% (inactive).

For `NC(=O)C1=C[C@H](c2csc3ccccc23)C[C@H](OCc2ccc(CO)cc2)O1`, the activation is 0.39% (inactive).

Consider `C#CCCOC(=O)N1C2=NC(C(=O)OC)=C(C(=O)OC)[C@@H]3N(C)c4ccc(OC)cc4[C@]23C[C@H]1C(=O)OC`, for which the activation is -1.46% (inactive).

Take `CCOC(=O)c1cc(NC(=O)c2ccc(Cl)cc2)c(=O)oc1-c1ccccc1`: the activation was -1.16% (inactive).

As for `COCc1c(C(=O)OCC(=O)Nc2ccc(OC(F)F)cc2)oc2ccccc12`, the activation was -0.02% (inactive).

For `O=C1/C(=C/c2ccc3c(c2)OCO3)CCC/C1=C\c1ccc2c(c1)OCO2`, the activation was 72.7% (active).

Turning to `COc1cccc(NC(=O)CC(c2ccc(OC(C)C)cc2)c2ccccc2OC)c1` (stereo not drawn), the activation is -0.21% (inactive).

`COC(=O)Cn1nc(-c2ccccc2)c2cc(Cl)ccc21`: the activation is 1.76% (inactive).

For `COc1ccc(N(C(=O)CNC(=O)c2ccco2)C(C(=O)NCC2CCCO2)c2ccccc2)cc1Cl` (stereo not drawn), the activation is -0.46% (inactive).

Turning to `O=C(NC1CCCC1)C(c1c(F)cccc1Cl)N(C(=O)c1csnn1)C1CC1` (stereo not drawn), the activation was 1.3% (inactive).

For the molecule `Cc1ccc2occ(/C=N/NC(=O)c3ccccc3C)c(=O)c2c1`, the activation was 6.34% (inactive).

On to `COc1cc(NC(=O)COC(=O)CSc2ccc3ccccc3c2)c(C)cc1[N+](=O)[O-]`, for which the activation was 60% (active).

As to `NC(=O)C1=C[C@@H](c2csc3ccccc23)C[C@@H](OCc2ccc(CO)cc2)O1`, the activation is -0.11% (inactive).

As to `CC(C)CC(=O)c1c[nH]c(C(=O)NCc2ccccc2)c1`, the activation was 5.43% (inactive).

For the molecule `COc1ccc(/C=C/c2noc(-c3ccccc3OC(C)=O)n2)cc1`, the activation is 2.04% (inactive).

Take `CCOC(=O)Cc1ncccc1C(=O)Nc1ccc(OC(F)(F)F)cc1`: the activation is 78.1% (active).

Consider `COc1ccc(Cl)cc1NC(=O)CN(C)C(=O)c1cc2ccccc2cc1OC`, for which the activation was 19.4% (inactive).

With `COC(=O)c1ccc(COC(=O)CNC(=O)c2cccc(OC)c2)o1`, the activation is 0.14% (inactive).

For the molecule `CCc1ccc(C(=O)OCC(=O)NCC(F)(F)F)cc1`, the activation was 1.13% (inactive).

With `COC(=O)c1c(NC(C)=O)sc(C(=O)Nc2ccccc2OC)c1C`, the activation was 47.1% (active).

Turning to `O=C(CCN1C(=O)[C@H]2CC=CC[C@H]2C1=O)NCc1nc(-c2ccccc2)no1`, the activation is 1.79% (inactive).

For `CCOCCCN(C)C1CCN(C(=O)c2oc3ccccc3c2NC(=O)COc2cccc(C)c2)CC1`, the activation is -0.33% (inactive).

Take `Cc1cc(Nc2ccc(N3CCOCC3)cc2)c2cccc(C)c2n1`: the activation was 8.99% (inactive).

`CC(C)(C)c1ccc(C(=O)NCc2ccco2)cc1`: the activation was 9.26% (inactive).

Regarding `CC(C)C(NC(=O)OCc1ccccc1)C(=O)OCC(=O)N1C(C)CCCC1C` (stereo not drawn), the activation is 2.02% (inactive).

On to `Clc1ccc(Nc2nc(-c3cccs3)cs2)nc1`, for which the activation is 96.2% (active).

Take `COCCN(CCOC)S(=O)(=O)c1ccc(C(=O)Nc2nc3c(s2)CCc2ccccc2-3)cc1`: the activation was 11.6% (inactive).

Consider `Cc1ccccc1NS(=O)(=O)CCCCC(Cl)(Cl)Cl`, for which the activation was -0.27% (inactive).

With `CC1Cc2ccccc2N1C(=O)CSc1nnc(C2CC2)n1C` (stereo not drawn), the activation is 93% (active).

On to `Nc1nonc1-n1nnc(C(=O)N/N=C/c2c[nH]c3ccccc23)c1-c1ccccc1`, for which the activation was 15.2% (inactive).

For `Cc1cc(=O)n2[nH]c(-c3cccc(Cl)c3)cc2n1`, the activation was 50.5% (active).

Turning to `CSC(=S)N/N=C/c1c[nH]c2ccccc12`, the activation is 82% (active).

On to `O=c1ccc2cc(S(=O)(=O)Nc3ccccc3F)ccc2o1`, for which the activation was -0.99% (inactive).

`COc1cc(C=NNC(=O)c2cccnc2)ccc1OC(=O)c1ccccc1F`: the activation was 7.39% (inactive).

For `COc1cccc(C(=O)Nc2nc3ccc(S(C)(=O)=O)cc3s2)c1`, the activation is 7.38% (inactive).

As for `N#Cc1nc(COc2ccc(-c3ccccc3)cc2)oc1NCc1cccnc1`, the activation was -4.66% (inactive).

For `COC(=O)C(C)C1Sc2ccccc2NC1=O` (stereo not drawn), the activation is -0.86% (inactive).

Regarding `O=C(Nc1ccc(N2C(=O)c3cccc4cccc(c34)C2=O)cc1)c1ccc(N2CCCCC2)c([N+](=O)[O-])c1`, the activation is -0.89% (inactive).

In the case of `NS(=O)(=O)c1cccc(NC(=O)CN2CCCc3ccccc32)c1`, the activation was 3.96% (inactive).

Take `COCCNC(=O)c1ccc(S(=O)(=O)c2ccc(Cl)cc2)c(NC(C)=O)c1`: the activation is 5.01% (inactive).

As for `OC(COc1ccc(CN2CCSCC2)cc1)CN1CCCCC1` (stereo not drawn), the activation was -1.38% (inactive).

As to `COc1ccc(-c2csc(Cc3nc(O)cs3)n2)cc1`, the activation was 47.5% (active).

Turning to `Cc1ccc(-c2noc(CSc3nnnn3-c3ccccc3)n2)cc1`, the activation is 8.65% (inactive).

On to `Fc1ccc2nc(Nc3nc4c(s3)CCCC4)sc2c1`, for which the activation is 49.8% (active).

`COc1ccc(N2CCN(C(=O)Cn3cnc4sc(C)c(S(=O)(=O)N5CCOCC5)c4c3=O)CC2)cc1`: the activation was -4.91% (inactive).

On to `O=C(C[C@@H]1C/C=C\CCC(=O)OC[C@@H]2CCCN2C1=O)NCCO`, for which the activation is 2.28% (inactive).

In the case of `CC(=O)N[C@H]1[C@H]([C@H](O)[C@H](O)CO)OC(C(=O)O)=C[C@@H]1O`, the activation was 0.57% (inactive).

On to `CC(C)OCCCNC(=S)N1CCC(C(=O)c2ccc3c(c2)OCCO3)CC1`, for which the activation was 1.57% (inactive).

With `Cc1ccsc1C(=O)NC1CCCCC1C` (stereo not drawn), the activation is -0.06% (inactive).

Consider `O=C(NCc1ccco1)c1cccn2c(=O)c3c4c(sc3nc12)CCCC4`, for which the activation was 48.2% (active).

As for `O=C(NNC(=S)NC(=O)c1cn(-c2ccccc2)nc1-c1ccccc1)c1ccncc1`, the activation is 12.3% (inactive).

As for `Cn1c(Nc2cccc(Cl)c2)nc2ccccc21`, the activation was -1.72% (inactive).

In the case of `Cc1nc2ccccc2nc(=O)c1NNc1ccc([N+](=O)[O-])cc1`, the activation was 47.2% (active).

On to `O=c1oc(-c2ccco2)nc2sc3c(c12)CCCCC3`, for which the activation is 5.12% (inactive).

`Cc1ccc2c(Cl)c(C(=O)Nc3nn[nH]n3)sc2c1`: the activation was 1.09% (inactive).

On to `Cc1ccc(NC(=O)NCC(c2cccnc2)N2CCOCC2)cc1` (stereo not drawn), for which the activation is 3.2% (inactive).

Take `CC1CCN(C(=O)C2CCN(S(=O)(=O)N3CCC4(CC3)OCCO4)CC2)CC1`: the activation was 0.37% (inactive).

On to `Cc1cc(F)ccc1S(=O)(=O)Nc1ccc(C(=O)N(C)Cc2ccco2)cc1`, for which the activation is -1.13% (inactive).

In the case of `Cc1ccnc(N2CCCC(C(=O)NC3CC3)C2)n1` (stereo not drawn), the activation was 1.42% (inactive).

With `CCCCSc1nc2ccccc2[nH]1`, the activation is 1.07% (inactive).

As to `COCCNc1nc(-c2ccccc2)nc2c1oc1ccccc12`, the activation is 88.9% (active).

On to `CCc1ccc(NC(=O)C(=O)N/N=C(\C)CC(=O)NCCOC)cc1`, for which the activation was 8.77% (inactive).

With `CC(C)OC(=O)CN1C(=O)C(=O)c2ccccc21`, the activation was 101% (active).

For `CCOc1ccc(N(CC)S(=O)(=O)c2cccc3nsnc23)cc1`, the activation is 5.33% (inactive).

On to `Cc1ccc2nc(/C(C#N)=C\c3ccc(OC(=O)c4cccs4)cc3)[nH]c2c1`, for which the activation is 80.8% (active).

Turning to `CCC(=O)NC(=S)Nc1ccc(NC(=O)c2ccco2)c(Cl)c1`, the activation was 84.6% (active).

For `CC(C)(C)C(=O)OCc1nc(-c2ccc(O)c(O)c2)cs1`, the activation was 4.13% (inactive).

Take `O=C(CNC(=O)c1ccc(F)cc1)c1ccccc1`: the activation is 3.71% (inactive).

On to `Cc1nn(Cc2ccc(Cl)cc2)c(Cl)c1/C=N/NC(=O)CNc1ccccc1F`, for which the activation was 25% (inactive).

On to `O=C(Cn1c(NCCO)nc2ccccc21)c1ccc(Cl)cc1Cl`, for which the activation was 103% (active).

Regarding `COc1ccc(C(=O)NCC2CCCCC2)cc1S(=O)(=O)N1CCCC1`, the activation was 0.47% (inactive).

Consider `Cc1ccc(-n2c(SCC(=O)NCCC3=CCCCC3)nc3n[nH]c(C)c3c2=N)cc1Cl`, for which the activation is 24.8% (inactive).

Take `COc1ccc(OCCNC(=O)c2cc(C3CC3)nc3c2cnn3C(C)C)cc1`: the activation is 5.03% (inactive).

With `O=C(CCC(=O)c1cccs1)Nc1nc2ccccc2s1`, the activation was 38% (inactive).

For the molecule `O=C(c1c(F)cccc1Cl)N1CCN(S(=O)(=O)c2ccc3c(c2)OCCCO3)CC1`, the activation is -0.63% (inactive).

In the case of `Cc1ccc(C)c(S(=O)(=O)N2CCCOC2CNC(=O)C(=O)NC2CCCCC2)c1` (stereo not drawn), the activation is 2.26% (inactive).

For `CC(Sc1sc(=S)sc1SC(C)C(=O)O)C(=O)O` (stereo not drawn), the activation was 4.16% (inactive).

Turning to `Cc1nc(-c2ccccc2)cn2c1nc1ccccc12`, the activation is 77% (active).

As for `Oc1[nH]c2ccc(Br)cc2c1N=Nc1nn[nH]n1`, the activation was 16.2% (inactive).

Turning to `O=C(COc1ccc(Cl)cc1)Nc1ccccc1CO`, the activation was 62.6% (active).

With `Cc1ccc(N=Cc2c(O)cc(C)oc2=O)c(C)c1`, the activation is -0.65% (inactive).

Take `CCC(C)(C(=O)NC1CCCCC1)N(C)C(=O)c1ccc2c(c1)OCO2` (stereo not drawn): the activation is -0.09% (inactive).

For `NC(=O)CSc1c[nH]c2ccccc12`, the activation was 20.9% (inactive).

Take `CC(C)OC(=O)Cn1nc(C(F)(F)F)c2c1CCCC2`: the activation was -2.63% (inactive).

Turning to `C=CCNc1nc(Nc2ccc(Cl)cc2)nc(OC)n1`, the activation was 52.8% (active).

For the molecule `CCC(C)c1ccc(NC(=O)COC(=O)C2CCCC2)cc1` (stereo not drawn), the activation is -0.7% (inactive).
